{"source": "ChEMBL document CHEMBL3988442", "about": "“University of Dundee, Small-Polar-MMV Screening Library” (2021)", "note": "In all, about 48,000 compounds went through this assay and about 13,000 (27%) showed an effect of 50% or more. This is one part of the list."}
{"test_system": "Wolbachia pipientis", "assay": "Anti-Wolbachia Cell-Based Screen", "type": "functional", "parameters": "scale not given: in the data most compounds retested in dose-response had high values", "details": "5 µM", "units": {"Percent Effect": "%"}}
{"smiles": "CCN(CC)CCNC(=O)c1cnc(C(C)(C)C)s1", "Percent Effect": -7.701}
{"smiles": "NC(=O)c1ccc(CNC2CCCSC2)cc1", "note": "(configuration not stated)", "Percent Effect": -4.812}
{"smiles": "CCCN1C[C@H]2CC[C@@H]1CN(Cc1ccc(-n3cccn3)cc1)C2", "Percent Effect": 12.23}
{"smiles": "Cc1noc(C)c1CN1CC2(CCN(C(=O)c3ccc[nH]3)C2)CC1=O", "note": "(configuration not stated)", "Percent Effect": -7.535}
{"smiles": "COCCN1CCN(C(=O)N2CCCC2)Cc2ccc(C)nc21.O=C(O)C(F)(F)F", "Percent Effect": 6.866}
{"smiles": "CC(C)(C)CC(=O)NCC(=O)NCC(O)c1ccc2ccccc2c1", "note": "(configuration not stated)", "Percent Effect": 2.35}
{"smiles": "CC(=O)N1CCC(NC(=O)CN2CCCc3c(C)ccc(F)c32)CC1", "Percent Effect": 97.89}
{"smiles": "CC1CCN(C(=O)[C@@H]2C[C@H]3OCC[C@H]3N(Cc3ccoc3)C2)CC1.O=C(O)C(F)(F)F", "Percent Effect": -6.203}
{"smiles": "CCn1ccnc1CN1CCN(CCC(=O)NC(C)(C)C)CC1C", "note": "(configuration not stated)", "Percent Effect": -7.568}
{"smiles": "COc1ccccc1N1CCN(C(=O)Cn2nc(C)cc2C)CC1(C)C", "Percent Effect": -9.26}
{"smiles": "O=C(c1cccnc1O)N(Cc1cccs1)CC1CCCO1", "note": "(configuration not stated)", "Percent Effect": -28.97}
{"smiles": "CN(C)CCN1C(=O)CCC12CCCN(C(=O)c1cccnc1)CC2.O=C(O)C(F)(F)F.O=C(O)C(F)(F)F", "note": "(configuration not stated)", "Percent Effect": 104.4}
{"smiles": "Cc1cc(C)nc(Nc2cccc(C3CCCN(S(C)(=O)=O)C3)n2)n1", "note": "(configuration not stated)", "Percent Effect": 85.5}
{"smiles": "CC(C)(C)CN(CCO)C(=O)Nc1cccc(N2CCNC2=O)c1", "Percent Effect": 0.4334}
{"smiles": "CCS(=O)(=O)N1CC(=O)N(CCCc2ccccc2)CC(O)C1", "note": "(configuration not stated)", "Percent Effect": 108.2}
{"smiles": "Cn1ccc(NC(=O)Cc2cccc(F)c2)n1", "Percent Effect": -26.85}
{"smiles": "Cc1cc(C)n(CC2CCCCN2C(=O)c2ccc(C(N)=O)cc2)n1", "note": "(configuration not stated)", "Percent Effect": 111.1}
{"smiles": "Cn1c(CN2CCCCC2)cc(=O)c(O)c1CN1CCCCC1", "Percent Effect": 95.65}
{"smiles": "COCCCN(Cc1ccncc1)C(=O)C1COc2ccccc2C1", "note": "(configuration not stated)", "Percent Effect": -18.33}
{"smiles": "O=C(O)c1csc(S(=O)(=O)N2CCN(Cc3ccc(Cl)cc3)CC2)c1", "Percent Effect": 3.67}
{"smiles": "COCCC(=O)N1CCC(NC(=O)c2cscc2C)CC1", "Percent Effect": 4.5}
{"smiles": "COc1cc(C)c(C)cc1S(=O)(=O)NCC(O)c1cccn1C", "note": "(configuration not stated)", "Percent Effect": -4.325}
{"smiles": "Cn1nc2c(cc1=O)CN(CC(=O)Nc1ccc(Cl)cn1)CC2", "Percent Effect": -5.01}
{"smiles": "Cc1csc(CNC(=O)NCC2(c3ccc4c(c3)OCO4)CC2)n1", "Percent Effect": 126.6}
{"smiles": "Cn1ccc(C(=O)N2C[C@@H]3CN(CC4CC4)CCO[C@@H]3C2)n1.O=C(O)C(F)(F)F", "Percent Effect": -13.66}
{"smiles": "CC(c1nc(C(C)(C)C)no1)N1CCN(Cc2ccc(C#N)cc2)CC1", "note": "(configuration not stated)", "Percent Effect": 107.5}
{"smiles": "COCCCn1ccc(NC2CCSCC2)n1", "Percent Effect": -2.987}
{"smiles": "CCCN1CCN(C(=O)Cn2nc(C(F)(F)F)c(Br)c2C2CC2)CC1", "Percent Effect": 112.9}
{"smiles": "Cc1nnc(NC(=O)N2CCC(N3CCCCC3)CC2)s1", "Percent Effect": 6.357}
{"smiles": "Cn1ncc(NC(=O)c2noc3c2CCCC3)c1C(N)=O", "Percent Effect": 112.2}
{"smiles": "CN(C)CCOC1CC2(CCN(c3cnccn3)CC2)c2ccccc21.O=C(O)C(F)(F)F", "note": "(configuration not stated)", "Percent Effect": -0.2574}
{"smiles": "Cc1cnn(C2CN(Cc3nc(-c4ccccn4)no3)C2)c1", "Percent Effect": 99.99}
{"smiles": "Cn1cccc1-c1cc(C(=O)N2CC(c3cccnc3)C2)[nH]n1", "Percent Effect": -4.055}
{"smiles": "Cc1nc(CO[C@H]2CN(C(=O)c3cnoc3C)[C@@H]3COC[C@H]23)cs1.O=C(O)C(F)(F)F", "Percent Effect": -46.26}
{"smiles": "NCc1n[nH]c(=O)n1-c1ccccc1Oc1ccccc1", "Percent Effect": -5.025}
{"smiles": "COCc1cc(CC2(NC3CCN(C)CC3)COC2)no1", "Percent Effect": 4.63}
{"smiles": "CO[C@H]1CCN(Cc2c(C)noc2C)[C@@H]2CN(Cc3ccncc3)C[C@H]12.O=C(O)C(F)(F)F.O=C(O)C(F)(F)F.O=C(O)C(F)(F)F", "Percent Effect": 106.3}
{"smiles": "COC(=O)c1ccc(C(=O)N2CCCC(Nc3ccc(F)cc3)C2)cc1", "note": "(configuration not stated)", "Percent Effect": -50.64}
{"smiles": "CCN1Cc2nc(OC)c(CNC(=O)C3CCS(=O)(=O)CC3)cc2C1=O", "Percent Effect": 82.23}
{"smiles": "COCCCNc1nc(CNC(=O)C2CCC2)cc(-c2ccco2)n1", "Percent Effect": 103.2}
{"smiles": "CC(=O)NCC(=O)N1CCc2nc(-c3ccccc3)nc(C)c2CC1", "Percent Effect": -15.18}
{"smiles": "CCC1CN(C(=O)c2ccc(=O)[nH]n2)CCC(=O)N1Cc1ccccc1", "note": "(configuration not stated)", "Percent Effect": 3.625}
{"smiles": "COCCNC(=O)[C@@H](C)[C@@H]1CCc2c(C)cc(OCC(=O)O)c(C)c2C1", "Percent Effect": -3.996}
{"smiles": "CCOCC1c2c(cnn2CC2CC2)CCN1Cc1nccs1.O=C(O)C(F)(F)F.O=C(O)C(F)(F)F", "note": "(configuration not stated)", "Percent Effect": 115.2}
{"smiles": "Cc1cccc(CN2CCCC3(CCN(CC(=O)N(C)C)C3=O)C2)n1.O=C(O)C(F)(F)F", "note": "(configuration not stated)", "Percent Effect": -13.27}
{"smiles": "Cc1cccc(-c2nc(CN3CCCCC3Cn3cncn3)no2)c1", "note": "(configuration not stated)", "Percent Effect": -2.041}
{"smiles": "CCCn1ccnc1CN1CCC(Oc2cccc(F)c2)(C(=O)O)CC1", "Percent Effect": -7.212}
{"smiles": "OC1(Cn2ccc3ccncc32)CCN(Cc2ccccn2)CC1", "Percent Effect": -11.69}
{"smiles": "Cc1ccn2ncc(C(=O)N3CCCC(c4noc(C)n4)C3)c2n1", "note": "(configuration not stated)", "Percent Effect": 1.825}
{"smiles": "Cn1ccnc1CN(CCO)C(=O)c1cc2ccccc2o1", "Percent Effect": 4.663}
{"smiles": "CC(C)(C)C(=O)N1CCCc2c(cnn2-c2ccccc2)C1", "Percent Effect": 70.74}
{"smiles": "CCC(=O)N1CCC(Oc2ccc(C(=O)NCCN(C)C)cc2Cl)CC1", "Percent Effect": 19.63}
{"smiles": "CN(C)c1ncccc1CNC(=O)c1csc(Br)c1", "Percent Effect": -2.901}
{"smiles": "O=C(NCCO)NCC(c1ccccc1)N1CCc2sccc2C1", "note": "(configuration not stated)", "Percent Effect": 12.78}
{"smiles": "Cc1oc(-c2ccoc2)nc1CN1CCC[C@H]1CO", "Percent Effect": 2.013}
{"smiles": "CC(O)(CCc1ccccc1)CNC(=O)c1ccc(F)cc1", "note": "(configuration not stated)", "Percent Effect": -3.449}
{"smiles": "CNc1cccc(CC2COCCN(C(=O)c3cncs3)C2)n1", "note": "(configuration not stated)", "Percent Effect": 126.5}
{"smiles": "O=C(O)C(F)(F)F.O=C(c1ccoc1)N1CCCC2(CCC(=O)N2Cc2cccnc2)C1", "note": "(configuration not stated)", "Percent Effect": -3.168}
{"smiles": "Cc1ccc2[nH]c3c(c2c1)CN(C(=O)CN(C)CC1OCCO1)CC3", "Percent Effect": 95.71}
{"smiles": "Cc1cnc(CN2CCOC(CN(C)c3cccnn3)C2)cn1", "note": "(configuration not stated)", "Percent Effect": 10.01}
{"smiles": "Cn1ccnc1CCNS(=O)(=O)c1cccc(Br)c1", "Percent Effect": 11.32}
{"smiles": "O=C(O)C(F)(F)F.c1coc(COCc2ncn3c2CN(Cc2cccs2)CCC3)c1", "Percent Effect": 7.487}
{"smiles": "Cc1nc2c(c(=O)n1C)CN(C(=O)C1CCCN(C(=O)N(C)C)C1)C2", "note": "(configuration not stated)", "Percent Effect": 1.11}
{"smiles": "Cn1ccnc1C1CCN(S(=O)(=O)c2ccc3oc(=O)[nH]c3c2)CC1", "Percent Effect": -28.87}
{"smiles": "Cn1cc(CCCN2CCN(C(=O)c3cccc(O)c3)CC2)cn1", "Percent Effect": -1.766}
{"smiles": "COc1ccc(CN(C)c2ncc(S(N)(=O)=O)s2)c(OC)c1", "Percent Effect": -0.4358}
{"smiles": "CCN(C(c1cccnc1)c1ccc2c(c1)CCO2)S(C)(=O)=O", "note": "(configuration not stated)", "Percent Effect": 5.843}
{"smiles": "Cc1cc(C)n2ncc(CN3CCC(Cn4cc(CO)nn4)CC3)c2n1", "Percent Effect": 8.529}
{"smiles": "Cc1cc(CNc2cc(Cl)ccc2Cl)no1", "Percent Effect": -3.438}
{"smiles": "CCS(=O)(=O)N1C[C@@H](c2cc(O)nc(C)n2)[C@H](c2ccccc2F)C1", "Percent Effect": 95.46}
{"smiles": "COCCC(=O)N1CCCC1c1csc(Nc2ccccn2)n1", "note": "(configuration not stated)", "Percent Effect": 105.2}
{"smiles": "CCc1cccc2cc(CNCCCN3CCOCC3)c(=O)[nH]c12", "Percent Effect": 109.4}
